Results from PubChem BioAssay AID504848 (National Center for Advancing Translational Sciences (NCATS), 2011).
The whole screen tested about 2,300 compounds, of which about 1,400 (61%) were called active. Inconclusive results (about 29%) are left out. The call rests on the fitted dose curve; in most records, active means well fitted inhibition curve with a large enough effect; inconclusive means small, poorly fitted or top-dose-only effect, or effect the other way; inactive means no such curve, though single readings can be large or run the other way. The set was probably picked from earlier hits. This is one part of the list.
On the % scale 0 is the no-effect control and ±100 the full control effect; potency means the concentration at half of the fitted maximal effect.

Test: Confirmation screen for delayed death inhibitors of the malarial parasite plastid, 96 hour incubation; further: nearly all actives have a fitted effect of over 60% in size
Conditions: P. falciparum luciferase growth in erythrocytes; series mostly up to 28.7 µM; activity change, negative = inhibition: at the top concentration
Procedure, shortened: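 Erythrocytes infected with luciferase-expressing P. falciparum (2% hematocrit, 0.1% parasitemia final) in RPMI 1640 with 0.5% Albumax, exposed to compounds 96 h at 37 C, 5% CO2. Growth inhibition read as decreased luciferase luminescence.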
With `O=C(O)CCc1ccc(-c2ccccc2)n1-c1ccc(C(=O)O)cc1` the “activity change, negative = inhibition” value was 0.286% (inactive). With `COc1ccc(NC(=O)NC2CCCCCCC2)c(OC)c1` the Potency was 11.2 µM (active). With `CC#CC#Cc1cccc(=O)o1` the Potency was 3.98 µM (active). With `COc1ccc2c(C)cc(Sc3nnnn3-c3ccccc3)nc2c1` the Potency was 15.8 µM (active). In the case of `CCN1CCN(c2ncnc3c2c(-c2ccccc2)cn3-c2ccc(F)cc2)CC1`, the Potency is reported as 10 µM (active). With `COc1ccc(NC(=O)CSc2ccc(-c3ccco3)nn2)c(OC)c1` the Potency was 11.2 µM (active). With `Cc1cccc(-n2c(C)cc(/C=N\NC(=O)c3cccs3)c2C)c1` the Potency was 12.6 µM (active). In the case of `COCCNC(=O)c1cccc(OC2CCN(Cc3ccc(C(C)C)cc3)CC2)c1`, the Potency is reported as 11.2 µM (active). For `O=C(Nc1ccncc1)c1ccc(Cl)c(S(=O)(=O)N2CCCC2)c1`, the Potency was 8.91 µM (active). With `Cc1cccc(N(Cc2ccccc2)C(=O)CN2C(=O)NC3(CCCCC3C)C2=O)c1` (centres undefined) the Potency was 11.2 µM (active). In the case of `CCCNC(=O)C(Cc1ccc(F)cc1)NC(=O)c1ccccc1` (centres undefined), the Potency is reported as 6.31 µM (active). In the case of `CCN(CC)C(=O)COc1coc(CN2CCN(c3ccccc3)CC2)cc1=O`, the Potency is reported as 7.94 µM (active). For `Cc1cnc(CNC(=O)c2ccc3oc(Cc4ccccc4)nc3c2)[nH]1`, the Potency was 14.1 µM (active). For `COC(=O)COc1ccc2c(=O)c(-c3ccccc3OC)coc2c1`, the “activity change, negative = inhibition” value was -27.7% (inactive). In the case of `COC(=O)c1cn(C)c2ccc(S(=O)(=O)N3CCCC3)cc2c1=O`, the “activity change, negative = inhibition” value is reported as -13.2% (inactive). For `CS(=O)(=O)c1ccc(-c2nnc(NC(=O)c3ccc(S(=O)(=O)N4CCCC4)cc3)o2)cc1`, the Potency was 15.8 µM (active). In the case of `COc1ccccc1-n1c(=S)[nH]c2c(sc(=S)n2-c2ccc(C)cc2C)c1=O`, the Potency is reported as 3.16 µM (active). For `Cc1ccc(C(=O)Nc2ccccc2SCC2CSc3nc4ccccc4c(=O)n32)cc1` (centres undefined), the Potency was 10 µM (active). In the case of `CC(=O)c1c(C)[nH]c(C(=O)COC(=O)COc2ccccc2F)c1C`, the “activity change, negative = inhibition” value is reported as -8.16% (inactive). For `Cc1nn(Cc2c(Cl)cccc2Cl)c(C)c1NC(=O)c1cc(C(C)C)on1`, the “activity change, negative = inhibition” value was -90.2% (inactive). With `Cc1ccc(CCNC(=O)C2CCN(S(=O)(=O)c3ccc4c(c3)NC(=O)CO4)CC2)cc1` the Potency was 10 µM (active). For `CC(C)(C)OC(=O)[C@H]1[C@H](c2ccc([N+](=O)[O-])cc2)C2(C(=O)c3ccccc3C2=O)C2c3ccccc3C=NN21` (some centres undefined), the Potency was 5.01 µM (active). With `O[C@@H]1[C@@H](O)C=C2CCN3Cc4cc5c(cc4[C@H]1C23)OCO5` (some centres undefined) the Potency was 1.58 µM (active). For `Cc1onc(-c2c(Cl)cccc2Cl)c1C(=O)N=C(N)N1CC(C)OC(C)C1` (centres undefined), the Potency was 7.08 µM (active). For `CCN(CC)CCNC(=O)C1c2cc(OC)c(OC)cc2C(=O)N2CCc3ccccc3C12` (centres undefined), the Potency was 2.24 µM (active). For `CC(=O)c1ccc(NC(=S)Nc2ccc3cn[nH]c3c2)cc1`, the “activity change, negative = inhibition” value was 0.644% (inactive). For `C=CCNC(=O)c1cnc2n(c1=O)CCS2`, the “activity change, negative = inhibition” value was -11.2% (inactive). With `COc1ccc(OC)c(C2=CC(=O)C[C@H](c3ccc4c(c3)OCO4)C2)c1` the Potency was 12.6 µM (active). With `CSC1=NC(C)(C)C=C(/C=C/c2ccc(Cl)cc2Cl)N1` the Potency was 1.78 µM (active). In the case of `CCCCc1nc2cc(C(=O)N3CCN(c4nc(C)cnc4C)CC3)ccc2o1`, the Potency is reported as 10 µM (active). With `Cc1ccc(C(=O)c2cc([N+](=O)[O-])ccc2N2CCOCC2)c(C)c1` the Potency was 14.1 µM (active). In the case of `Cn1cc([N+](=O)[O-])c(C(=O)Nc2nccs2)n1`, the “activity change, negative = inhibition” value is reported as -17.4% (inactive). In the case of `O=C(C[C@@H]1C/C=C\CC[C@@H](Cc2ccc(F)cc2)C(=O)OC[C@@H]2CCCN2C1=O)NCCO`, the Potency is reported as 10 µM (active). For `O=C(CSc1cccc2cccnc12)N/N=C/c1cccnc1`, the Potency was 12.6 µM (active). For `COc1ccc(C(C)(C)C)cc1NC(=O)c1[nH]c(C)c(C(C)=O)c1C`, the Potency was 4.47 µM (active). In the case of `CC(C)c1cc(NC(=O)CCl)on1`, the Potency is reported as 7.08 µM (active). In the case of `CCC(=O)Nc1ccc(C(=O)Cn2ncc(Cl)c(Cl)c2=O)cc1`, the Potency is reported as 15.8 µM (active). With `COc1ccccc1CNC(=O)CCCn1nc(C)c2c(C)n(-c3ccccc3)nc2c1=O` the Potency was 12.6 µM (active). With `Cc1cnc(CNC(=O)c2ccc3oc(Cc4ccc(Cl)cc4)nc3c2)cn1` the Potency was 12.6 µM (active). For `CC1(C)CCSC(/C=C/c2ccccc2)=N1`, the Potency was 6.31 µM (active). In the case of `O=C(/C=C/c1cccnc1)/C=C/c1cccnc1`, the Potency is reported as 3.55 µM (active). With `CC(C)C(=O)NCCSc1c[nH]c2ccccc12` the Potency was 3.98 µM (active). With `O=C(NC(=S)Nc1nc(-c2ccccc2)cs1)c1cccnc1` the Potency was 12.6 µM (active). With `Cn1c(=O)c([N+](=O)[O-])c(-n2ccnc2)c2ccccc21` the Potency was 14.1 µM (active). In the case of `CCOc1ccccc1CNC(=O)CN1C(=O)CSc2ccc(S(=O)(=O)N3CCOCC3)cc21`, the Potency is reported as 8.91 µM (active). For `Cc1ccc(CN2CCC(n3nccc3NC(=O)c3ccccc3C)CC2)o1`, the Potency was 12.6 µM (active). With `CC(=O)N1CCc2cc(S(=O)(=O)NCCC(=O)N3CCN(c4ccccn4)CC3)ccc21` the Potency was 7.94 µM (active). In the case of `COc1cc(O)cc(O)c1C(=O)/C=C/c1ccccc1`, the Potency is reported as 11.2 µM (active). In the case of `C#CCOCCOCCOCCNc1nc(N2CCN(C(=O)Cn3cc(CC(C)O)nn3)CC2)nc(N2CCN(C(=O)[C@H](C)n3cc(CCCN=C(N)N)nn3)CC2)n1` (some centres undefined), the Potency is reported as 15.8 µM (active). For `CC(=O)O[C@@]12CO[C@@H]1C[C@H](O)[C@@]1(C)C(=O)[C@H](O)C3=C(C)[C@@H](OC(=O)C(O)[C@@H](NC(=O)OC(C)(C)C)c4ccccc4)C[C@@](O)([C@@H](OC(=O)c4ccccc4)[C@H]21)C3(C)C` (some centres undefined), the Potency was 0.141 µM (active). With `Cc1nn(-c2ccccc2)c(C)c1/C=N/n1c(-c2ccccc2Br)n[nH]c1=S` the Potency was 11.2 µM (active). For `CC(C)C[C@@H](NC(=O)[C@H](Cc1ccccc1)NC(=O)c1cnccn1)B(O)O`, the Potency was 0.178 µM (active). With `COc1cccc2sc(Nc3nnc(-c4ccc(F)cc4)o3)nc12` the Potency was 7.08 µM (active). For `COc1cccc(-c2sc3ccc(OC)cc3c2-c2cc(F)cc(OC)c2)c1`, the Potency was 10 µM (active). In the case of `CCOC(=O)C1CCN(c2c(NCc3ccc(C(=O)NCCC(C)C)cc3)c(=O)c2=O)CC1`, the Potency is reported as 1.12 µM (active). For `O=C(NCc1ccco1)c1cc2sccc2n1Cc1ccc(F)cc1`, the Potency was 11.2 µM (active). In the case of `COc1cc(C(C)=O)ccc1OCC(O)CN1CCN(c2cc(C)cc(C)c2)CC1` (centres undefined), the Potency is reported as 14.1 µM (active). For `CC(C)N1CCC(N2CCN(Cc3ccc(-c4ccc(Cl)cc4)o3)CC2CCO)CC1` (centres undefined), the Potency was 5.01 µM (active). For `CCOC(=O)c1c(C)sc2c1N(C(=O)CCl)c1cc(Cl)ccc1S2`, the Potency was 2 µM (active). For `CN1CCN(C(=O)CCN2C(=O)/C(=C/c3cccc(Br)c3)SC2=S)CC1`, the Potency was 3.98 µM (active). With `COc1cccc(NC(=O)CSc2nc3ccccc3nc2N2CCCC2)c1` the Potency was 12.6 µM (active). In the case of `CCOC(=O)Cn1nnnc1C(CC)N(Cc1cccs1)Cc1cc2ccc(OC)cc2[nH]c1=O` (centres undefined), the Potency is reported as 12.6 µM (active). In the case of `COc1ccc(C(=O)NC2CC2)cc1OC1CCN(C/C=C/c2ccccc2)CC1`, the Potency is reported as 2.24 µM (active). For `Cc1ccc(C(=O)C[n+]2ccccc2C)cc1[N+](=O)[O-]`, the Potency was 11.2 µM (active). In the case of `O=C(/C=C/c1ccccc1)c1ccc(NC2=NCCCS2)cc1`, the Potency is reported as 14.1 µM (active). In the case of `Cc1ccc(NC(=O)c2nnn(CC(=O)Nc3ccc4c(c3)OCO4)c2N)cc1C`, the “activity change, negative = inhibition” value is reported as 0.181% (inactive). In the case of `Cc1cc(F)ccc1S(=O)(=O)Nc1ccccc1C(=O)Nc1ccccc1-c1nc2ccccc2[nH]1`, the Potency is reported as 4.47 µM (active). With `CC(=O)Nc1ccc(NC(=O)c2ccc(C3SCC(=O)N3CCc3ccccc3)cc2)cc1` (centres undefined) the Potency was 12.6 µM (active). With `CN1C(=O)Cc2cc(S(=O)(=O)N3CCN(c4cccc(C(F)(F)F)c4)CC3)ccc21` the Potency was 12.6 µM (active). For `COc1cccc(C(=O)NC2CC(C)(C)Cc3c2cnn3-c2cccc(F)c2)c1OC` (centres undefined), the Potency was 12.6 µM (active). With `CCCNC(=O)COC(=O)c1ccccc1C(=O)c1ccc(Cl)c([N+](=O)[O-])c1` the Potency was 10 µM (active). For `Cc1ccc(-c2csc(N/N=C/c3ccco3)n2)c(C)c1`, the Potency was 14.1 µM (active). For `Cc1ccccc1-n1nc2c(c1NC(=O)C1CCCC1)CS(=O)(=O)C2`, the “activity change, negative = inhibition” value was -10.9% (inactive). For `Cc1ccc(Cl)cc1Nc1nc(-c2sc(NC(=O)C(C)(C)C)nc2C)cs1`, the Potency was 2.82 µM (active). With `C=C1CCC2[C@](C)(CO)[C@H](O)CC[C@@]2(C)[C@@H]1C/C=C1\C(=O)OC[C@H]1O` (some centres undefined) the Potency was 11.2 µM (active). With `CCOc1ccc2c(c1)OC(c1ccccc1)(C(F)(F)F)NC2=O` (centres undefined) the Potency was 1.41 µM (active). For `Cc1oc(-c2ccccc2F)nc1CS(=O)(=O)CC(=O)NCCCN1CCN(C)CC1`, the “activity change, negative = inhibition” value was -10.7% (inactive). With `CO[C@@H]1[C@@H](OC2OC(C)C(OC3CC(C)(O)C(OC(=O)CC(C)C)C(C)O3)C(N(C)C)C2O)[C@@H](CC=O)C[C@@H](C)C(=O)/C=C\C2O[C@H]2C[C@@H](C)OC(=O)C[C@H]1OC(C)=O` (some centres undefined) the Potency was 1.78 µM (active). In the case of `COc1ccc(C)cc1NC(=O)C1CCN(S(=O)(=O)c2ccc3c(c2)NC(=O)CO3)CC1`, the Potency is reported as 7.94 µM (active). With `CCCN1CCc2c(sc3nc(SCC)n(-c4ccccc4)c(=O)c23)C1` the Potency was 0.631 µM (active). In the case of `O=C(Cn1c(=O)oc2ccc(Cl)cc21)NC1CCCCC1`, the Potency is reported as 10 µM (active). With `O=C(CCl)Nc1ccc2c(c1)OCO2` the Potency was 2.51 µM (active). With `CCC(=O)OC1C(N(C)C)CC(C)O[C@H]1O[C@H]1[C@H](C)[C@@H](O[C@H]2CC(OC)[C@@H](O)C(C)O2)[C@H](C)C(=O)O[C@@H](CC)[C@](C)(O)[C@@H](O)[C@H](C)C(=O)[C@@H](C)C[C@]1(C)O` (some centres undefined) the Potency was 10 µM (active). With `COc1ccc2nc3oc(C(=O)NCc4cccs4)cc3cc2c1` the Potency was 2.24 µM (active).
